Test results reported in PubChem BioAssay (NCI).
This is part of a sample that, as a whole, favours compounds with a hit. Of some 83,000 tested, about 20% had one in any assay.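 Testing used 96-well plates and a 48-hour single-concentration exposure. Example: -40 means 40% of the starting cells died.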 The source made the active and inactive calls. How the source made its calls: active means growth percent below 10; inactive means the rest.

The compounds below were run on MDA-MB-468 breast (assay: NCI-60 one-dose screen, 48 h (100 = growth as untreated, 0 = no growth, -100 = all killed)). Conditions: 10 µM unless noted.

Compound | growth
COc1ccc(C2CC(c3ccccc3)=Nc3ccccc3S2)cc1 (centres undefined) | 102% (inactive)
Cc1cc(N=Nc2ccc(-c3ccc(N=Nc4ccc(O)c(C(=O)O)c4)cc3)cc2)c(N)c(N=Nc2ccc(C(=O)O)cc2)c1N | 92.6% (inactive)
COc1cc2oc(-c3cccc(C(=O)Nc4ccc(Cl)cc4)c3)cc(=O)c2c(OC)c1OC | 43.6% (inactive)
O=[N+]([O-])c1ccc(Oc2ccccc2Cl)c([N+](=O)[O-])c1 | 64.2% (inactive)
